± gives the uncertainty stated by the source. The full ranking holds about 9,900 compounds; the median of “viability index relative to DMSO control” is about 1, and the lowest 2% start at about 0.85. The list comes from a sample in which the lowest values are over-represented; it also holds similar structures and randomly drawn compounds.
Test system: Plasmodium falciparum NF54 stage V gametocytes
Experiment: viability index relative to DMSO control (fraction); higher = less gametocyte killing
Conditions: 2.5 µM, incubation time: 72 h
In short: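 In 1,536-well plates, 10 µl of serum-free medium holding P. falciparum NF54 stage V gametocytes (0.75% gametocytemia, 1.25% hematocrit) received compound at 2.5 µM for 72 hr at 37°C in low oxygen. After one to two hours with 3 µl of 2.5 µM MitoTracker Red CMXRos containing 0.13% saponin, red particles of 20–70 µm2 were counted in a single field per well. Viability index is reported as the particle count over the plate mean of wells treated with solvent only.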

[1] = library set: Broad Institute DOS
[2] = library set: Broad Institute Blood Stage

| SMILES | viability index [1] | viability index [2] |
| --- | --- | --- |
| CN(C)C(=O)c1cccc(-c2ccc([C@H]3[C@@H]4CN(Cc5ccccc5F)C[C@H]3N4)cc2)c1 | 1.05 ± 0.084 | – |
| C[C@@H]1CN([C@@H](C)CO)C(=O)c2cc(NC(=O)Nc3ccccc3)ccc2O[C@@H](C)CCCCO[C@H]1CN(C)C(=O)Nc1ccccc1 | 1.11 ± 0.13 | – |
| O=C(c1cccc(F)c1)N1CC2(C1)[C@H](c1ccccc1)[C@@H](CO)N2Cc1ccccn1 | 1.13 ± 0.11 | – |
| CCN(C[C@H]1N[C@H](CO)[C@@H]1c1ccccc1)C(=O)c1ccncc1 | 1 ± 0.019 | – |
| O=C(Nc1ccccc1F)N1CCCCN2[C@@H](CO)[C@@H](c3ccc(/C=C/c4ccccc4)cc3)[C@@H]2C1 | 0.8892 ± 0.0057 | – |
| COCC#Cc1ccc([C@@H]2[C@H](CO)N3CCCCN(Cc4cccnc4)C[C@@H]23)cc1 | 1.03 ± 0.068 | – |
| Cc1noc(C)c1S(=O)(=O)N(C)C[C@H]1OCCCC[C@@H](C)Oc2ccc(N(C)C)cc2C(=O)N([C@H](C)CO)C[C@@H]1C | 1.02 ± 0.029 | – |
| COc1ccc2c3c([C@@H](CO)NC[C@]33CCN(Cc4ccncc4)CC3)n(C)c2c1 | 1.01 ± 0.045 | – |
| C[C@@H]1CN([C@@H](C)CO)C(=O)c2ccccc2-c2ccccc2CO[C@@H]1CN(C)Cc1cccc(C(=O)O)c1 | 0.974 ± 0.098 | – |
| OC[C@@H]1[C@H](c2ccc(C3=CCCC3)cc2)[C@H]2CN(Cc3ccncc3)CCCCN12 | 1.05 ± 0.068 | – |
| Cc1ccc(S(=O)(=O)N(C)C[C@H]2Oc3cc(C#CC4CCCC4)ccc3S(=O)(=O)N([C@H](C)CO)C[C@@H]2C)cc1 | 0.676 ± 0.26 | – |
| Cc1noc(C)c1S(=O)(=O)N(C)C[C@@H]1OCCCC[C@@H](C)Oc2ccc(N(C)C)cc2C(=O)N([C@@H](C)CO)C[C@H]1C | 0.635 ± 0.13 | – |
| CN1C[C@H]2[C@@H](c3ccccc31)[C@H](CO)N2Cc1ccccc1Cl | 1.03 ± 0.064 | – |
| CN1CCN(C(=O)C[C@H]2CC[C@@H]3[C@H](COC[C@@H](O)CN3C(=O)Nc3ccc4c(c3)OCO4)O2)CC1 | 1.05 ± 0.017 | – |
| C[C@@H]1CCCCO[C@H](CN(C)C(=O)NC2CCCCC2)[C@@H](C)CN([C@H](C)CO)C(=O)c2cc(N(C)C)ccc2O1 | 1.14 ± 0.11 | – |
| C/C=C/c1ccc2n(c1=O)C[C@@H]1[C@@H](CO)[C@H](C(=O)NCC)N(Cc3cccc(F)c3)[C@H]21.C/C=C\c1ccc2n(c1=O)C[C@@H]1[C@@H](CO)[C@H](C(=O)NCC)N(Cc3cccc(F)c3)[C@H]21 | 0.99 ± 0.091 | – |
| CC(C)C#Cc1ccc([C@H]2[C@H](CO)N3C(=O)CN(C(=O)Cc4ccccc4)C[C@@H]23)cc1 | 1.08 ± 0.08 | – |
| CC(C)NC(=O)Nc1cccc2c1O[C@@H](CN(C)C(=O)Nc1ccccc1)[C@@H](C)CN([C@H](C)CO)C2=O | 1.1 ± 0.11 | – |
| CNC[C@H]1OCCCC[C@@H](C)Oc2ccc(NC(=O)Nc3ccc(OC)cc3)cc2C(=O)N([C@@H](C)CO)C[C@@H]1C | 0.965 ± 0.12 | – |
| CC(C)NC(=O)Nc1cccc2c1O[C@H](CN(C)C(=O)Nc1ccccc1)[C@@H](C)CN([C@@H](C)CO)C2=O | 1.09 ± 0.07 | – |
| O=C(C[C@@H]1CC[C@@H]2[C@H](COC[C@H](O)CN2Cc2ccc(C(F)(F)F)cc2)O1)N1CCc2ccccc2C1 | 1.078 ± 0.0039 | – |
| Cc1ccccc1S(=O)(=O)N1C[C@@H]2N[C@H](C1)[C@H]2c1ccc(-c2cccc(C#N)c2)cc1 | 1.03 ± 0.033 | – |
| CN1C(=O)c2cc(NC(=O)Nc3ccc(Cl)cc3)ccc2OC[C@@H]2O[C@@H](CC(=O)NCCN3CCCCC3)CC[C@H]21 | 0.838 ± 0.04 | – |
| CO[C@H]1CN(C)C(=O)c2cc(NC(=O)Nc3cccc(Cl)c3)ccc2OC[C@H](C)N(C(=O)Nc2c(C)noc2C)C[C@H]1C | 0.7814 ± 0.0047 | – |

| SMILES | viability index [1] | viability index [2] |
| --- | --- | --- |
| Cc1ccc(OC(=O)N(C)C[C@@H]2OCc3ccccc3-c3ccccc3C(=O)N([C@@H](C)CO)C[C@H]2C)cc1 | 0.88 ± 0.0063 | – |
| COc1ccc2c3c([nH]c2c1)[C@H](CO)N(C[C@]31CCN(CC1)C(=O)Nc1ccc(F)cc1F)C(C)=O | 0.748 ± 0.035 | – |
| O=C(c1ccc2c(c1)OCO2)N1C[C@@H]2N[C@H](C1)[C@@H]2c1ccc(-c2cncnc2)cc1 | 1.08 ± 0.035 | – |
| Cc1noc(C)c1NC(=O)Nc1ccc2c(c1)C(=O)N([C@@H](C)CO)C[C@@H](C)[C@@H](CN(C)Cc1ccc3c(c1)OCO3)OCCCC[C@@H](C)O2 | 1.15 ± 0.058 | – |
| C[C@@H]1CN([C@H](C)CO)C(=O)c2ccccc2-c2ccccc2CO[C@H]1CN(C)C(=O)Nc1cccc(Cl)c1Cl | 0.863 ± 0.045 | – |
| N#Cc1cccc(-c2ccc3c(c2)[C@@H]2[C@@H](CCN2S(=O)(=O)c2ccc(F)cc2)[C@H](CO)N3)c1 | 0.844 ± 0.062 | – |
| COc1ccc(S(=O)(=O)Nc2ccc3c(c2)CC(=O)N([C@@H](C)CO)C[C@@H](C)[C@H](CN(C)Cc2ccc(C(=O)Nc4ccccc4N)cc2)O3)cc1 | 0.836 ± 0.077 | – |
| O=C(C[C@H]1C[C@@H]2c3cc(NC(=O)Nc4ccccc4)ccc3O[C@@H]2[C@H](CO)O1)NCc1ccccc1 | 1.06 ± 0.03 | – |
| C[C@@H]1CCn2cc(nn2)COC[C@H](C)NC1=O | 1.06 ± 0.018 | – |
| COc1ccc(S(=O)(=O)N(C)C[C@H]2Oc3c(NC(=O)Nc4cccc5ccccc45)cccc3C(=O)N([C@@H](C)CO)C[C@H]2C)cc1 | – | 0.767 ± 0.035 |
| COCC(=O)N1C[C@@H](C)[C@H](OC)CN(C)C(=O)c2ccc(NC(=O)Nc3cccc(F)c3)cc2OC[C@@H]1C | 1.032 ± 0.0043 | – |
| COc1ccccc1CNC(=O)C[C@@H]1C[C@@H]2c3cc(NC(=O)C4CCC4)ccc3O[C@@H]2[C@@H](CO)O1 | 1.01 ± 0.015 | – |
| C[C@H](CO)N1C[C@H](C)[C@H](CN(C)C(=O)Nc2ccc3c(c2)OCO3)Oc2c(NC(=O)c3nc4ccccc4s3)cccc2C1=O | 0.987 ± 0.021 | – |
| C/C=C/c1ccc([C@H]2[C@@H](CNC(=O)CC3CC3)N(C(=O)CC)[C@H]2CO)cc1 | 1.05 ± 0.054 | – |
| C[C@@H]1CN([C@@H](C)CO)C(=O)c2cc(NC(=O)C3CC3)ccc2O[C@H]1CN(C)S(=O)(=O)c1ccccc1 | 0.9821 ± 0.0066 | – |
| CO[C@@H]1CN(C)C(=O)c2cc(NC(=O)Nc3cccc(Cl)c3)ccc2OC[C@@H](C)N(C(=O)Nc2c(C)noc2C)C[C@H]1C | 1.052 ± 0.0092 | – |
| COc1ccccc1CN1[C@@H]2CNC[C@H]1[C@@H]2c1ccc(-c2cccnc2)cc1 | 1.09 ± 0.1 | – |
| COc1ccc2c3c([nH]c2c1)[C@H](CO)N(C[C@]31CCN(Cc2cncnc2)CC1)C(=O)CN(C)C | 0.991 ± 0.06 | – |
| C[C@H](CO)N1C[C@H](C)[C@@H](CN(C)C)OCc2ccccc2-c2c(n(C)c3ccccc23)C1=O | 1.04 ± 0.08 | – |
| O=C(c1ccncc1)N1CC2(C1)[C@H](c1ccccc1)[C@@H](CO)N2CC1CC1 | 1.08 ± 0.016 | – |
| C[C@H]1CN([C@@H](C)CO)C(=O)c2ccccc2-c2ccccc2CO[C@H]1CN(C)C(=O)Nc1ccc(-c2ccccc2)cc1 | 0.724 ± 0.14 | – |
| Cc1ccc(S(=O)(=O)Nc2cccc3c2O[C@@H](CN(C)C(=O)Nc2ccc(C(F)(F)F)cc2)[C@@H](C)CN([C@H](C)CO)C3=O)cc1 | 1.08 ± 0.061 | – |
| C[C@@H]1CN([C@@H](C)CO)C(=O)c2cc(NS(=O)(=O)c3cccs3)ccc2O[C@@H](C)CCCCO[C@H]1CN(C)C(=O)c1ccncc1 | 1.07 ± 0.045 | – |
| C[C@@H]1C/C=C/C[C@@H](c2cccc(Cl)c2)NC(=O)[C@H](Cc2ccccc2)N(C)C(=O)c2ccccc2O1.C[C@@H]1C/C=C\C[C@@H](c2cccc(Cl)c2)NC(=O)[C@H](Cc2ccccc2)N(C)C(=O)c2ccccc2O1 | 0.94 ± 0.029 | – |

| SMILES | viability index [1] | viability index [2] |
| --- | --- | --- |
| COc1ccccc1-c1ccc([C@@H]2[C@@H](C#N)N(C(=O)c3cccnc3)[C@@H]2CO)cc1 | 1.06 ± 0.063 | – |
| Cc1noc(C)c1NC(=O)N(C)C[C@@H]1OCc2cn(nn2)CCCC(=O)N([C@H](C)CO)C[C@@H]1C | 1.08 ± 0.1 | – |
| COc1ccc(S(=O)(=O)N(C)C[C@H]2OCCCC[C@H](C)Oc3ccc(NC(=O)Cc4ccccc4)cc3C(=O)N([C@@H](C)CO)C[C@H]2C)cc1 | 0.791 ± 0.031 | – |
| OC[C@@H]1Nc2ccc(C3=CCCCC3)cc2[C@@H]2[C@H]1CCN2Cc1nccs1 | 1.06 ± 0.059 | – |
| COc1ccc([C@@H]2C/C=C\C[C@H](c3ccc(F)cc3)NC(=O)CCC(=O)N2)c(OC)c1 | 1.015 ± 0.01 | – |
| C[C@@H]1CN([C@H](C)CO)C(=O)c2ccccc2-c2ccccc2CO[C@@H]1CN(C)C(=O)c1cc(Cl)cc(Cl)c1 | 0.8517 ± 0.003 | – |
| COc1ccc(NC(=O)N2CCCCN3[C@H](C2)[C@@H](c2ccc(-c4ccccc4F)cc2)[C@@H]3CO)cc1 | 0.981 ± 0.042 | – |
| COc1ccc(CN(C)C[C@@H]2Oc3ccc(NC(=O)Nc4ccc5c(c4)OCO5)cc3CC(=O)N([C@H](C)CO)C[C@@H]2C)cc1 | 0.983 ± 0.077 | – |
| COc1ccc2c3c([C@@H](CO)N(CC4CCOCC4)C[C@]33CN(Cc4nccs4)C3)n(C)c2c1 | 1.1 ± 0.08 | – |
| C/C=C/c1ccc([C@H]2[C@@H](CO)N(CC3CCCCC3)[C@@H]2CNC(C)C)cc1 | – | 0.565 ± 0.068 |
| COCc1cn(CC[C@H]2CC[C@H](NC(=O)Nc3c(C)noc3C)[C@@H](CO)O2)nn1 | 0.927 ± 0.067 | – |
| C[C@@H]1CN([C@@H](C)CO)C(=O)c2cccc(NC(=O)Nc3ccccc3)c2O[C@@H]1CN(C)C(=O)Nc1ccccc1 | – | 0.703 ± 0.052 |
| CN(C)C(=O)c1cccc(-c2ccc3c(c2)[C@@H]2[C@@H](CCN2C(=O)Cc2ccccc2)[C@@H](CO)N3)c1 | 1.04 ± 0.025 | – |
| CCCC#Cc1cnc2c(c1)C(=O)N([C@@H](C)CO)C[C@@H](C)[C@@H](CN(C)C(=O)Nc1cc(F)ccc1F)O2 | 1.02 ± 0.012 | – |
| COc1ccc2c3c([C@@H](CO)N(Cc4nccs4)C[C@]33CCN(CC3)C(=O)CN(C)C)n(C)c2c1 | 0.905 ± 0.039 | – |
| CCCNC(=O)N1C[C@@H](O)COC[C@H]2O[C@@H](CC(=O)OC)CC[C@@H]21 | 1.14 ± 0.053 | – |
| CN1C(=O)c2cc(NC(=O)c3ccc(F)c(F)c3)ccc2OC[C@@H]2O[C@H](CC(=O)N3CCCCC3)CC[C@H]21 | 0.986 ± 0.14 | – |
| O=C(C1CCC1)N1CC(=O)N2[C@H](C1)[C@H](c1ccc(Br)cc1)[C@@H]2CO | 1.02 ± 0.0049 | – |
| C[C@@H]1CN([C@H](C)CO)C(=O)Cc2cc(NC(=O)CCN3CCOCC3)ccc2O[C@@H]1CN(C)Cc1ccc(C(=O)O)cc1 | 1 ± 0.17 | – |
| C[C@@H]1CN([C@@H](C)CO)C(=O)c2c(c3ccccc3n2C)-c2ccccc2CO[C@@H]1CN(C)S(=O)(=O)c1ccc([N+](=O)[O-])cc1 | 0.998 ± 0.098 | – |
| C[C@@H]1CN([C@@H](C)CO)C(=O)c2cc(NC(=O)Cn3cnnn3)ccc2O[C@H]1CN(C)Cc1ccc(C(=O)Nc2ccccc2N)cc1 | 1.002 ± 0.0028 | – |
| C/C=C/c1ccc2c(c1)O[C@H](CN(C)C(=O)Nc1ccc(OC)cc1)[C@H](C)CN([C@@H](C)CO)S2(=O)=O | 0.988 ± 0.013 | – |
| COCc1cn(CC[C@H]2CC[C@@H](NC(=O)Nc3c(C)noc3C)[C@H](CO)O2)nn1 | 1.03 ± 0.051 | – |

Source: the supplement of paper PMC4723716
